From PubChem BioAssay (NCI)
The panel holds about 83,000 compounds, 20% with a hit somewhere; the sample as a whole holds those more often.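 Percent growth is the endpoint: 0 to 100 indicates growth inhibition (40 means 60% inhibition), 0 means no net growth, and negative values indicate cell death.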 Active and inactive are the calls of the source. Rule for the calls: active = growth percent below 10; inactive = the rest.

What was measured:
Test in all cases: NCI-60 one-dose screen, 48 h (100 = growth as untreated, 0 = no growth, -100 = all killed)
Conditions in all cases: 10 µM
NCI-H23 lung = system: NCI-H23 lung
NCI-H226 lung = system: NCI-H226 lung
NCI-H322M lung = system: NCI-H322M lung
HOP-62 NSCLC = system: HOP-62 NSCLC
NCI-H460 lung = system: NCI-H460 lung
NCI-H522 lung = system: NCI-H522 lung
A549/ATCC NSCLC = system: A549/ATCC NSCLC
786-0 renal = system: 786-0 renal
COLO 205 colon = system: COLO 205 colon
DU-145 prostate = system: DU-145 prostate
K-562 leukemia = system: K-562 leukemia
MDA-MB-231 breast = system: MDA-MB-231 breast
RXF 393 renal = system: RXF 393 renal
SF-268 CNS = system: SF-268 CNS
SF-295 CNS = system: SF-295 CNS
SF-539 CNS = system: SF-539 CNS
UACC-257 melanoma = system: UACC-257 melanoma
M14 melanoma = system: M14 melanoma
HCT-15 colon = system: HCT-15 colon

Measured: growth

CC(C)=CCc1ccc(O)c(=O)cc1C(C)C
inactive: NCI-H23 lung 12.9% | NCI-H322M lung 10.5% | HOP-62 NSCLC 14.6% | NCI-H522 lung 28.5% | COLO 205 colon 26.7% | DU-145 prostate 28.5% | K-562 leukemia 11.1% | MDA-MB-231 breast 52.4% | RXF 393 renal 12.7% | SF-268 CNS 13.7% | SF-539 CNS 20% | UACC-257 melanoma 13.6% | HCT-15 colon 38.1%
active: NCI-H226 lung 4.5% | NCI-H460 lung 5.04% | A549/ATCC NSCLC 9.13% | 786-0 renal 6.68% | SF-295 CNS 8.22% | M14 melanoma -16.8%

C=C(C(=O)c1ccccc1)C(NC(C)(C)C)c1ccccc1 (stereo unspecified)
inactive: NCI-H23 lung 31.9% | NCI-H226 lung 67.9% | NCI-H322M lung 98.6% | HOP-62 NSCLC 47.5% | NCI-H460 lung 26.9% | A549/ATCC NSCLC 43.2% | 786-0 renal 23.1% | DU-145 prostate 20.6% | SF-295 CNS 110%
active: NCI-H522 lung -83.9% | COLO 205 colon -77% | K-562 leukemia 4.27% | MDA-MB-231 breast -11.3% | RXF 393 renal -56.1% | SF-268 CNS 7.85% | SF-539 CNS -24.1% | UACC-257 melanoma -15.3% | M14 melanoma -33.6% | HCT-15 colon -48.7%

COc1ccc(/C(=C2\O[C@@H]([C@H]3COC(C)(C)O3)[C@H]3OC(C)(C)O[C@@H]23)c2cc(OC)c(OC)c(OC)c2)cc1O
inactive: NCI-H23 lung 72.3% | NCI-H226 lung 108% | NCI-H322M lung 34.8% | HOP-62 NSCLC 48.5% | NCI-H460 lung 79.4% | NCI-H522 lung 43.4% | A549/ATCC NSCLC 84.2% | 786-0 renal 101% | COLO 205 colon 121% | DU-145 prostate 34.8% | K-562 leukemia 24.3% | MDA-MB-231 breast 43.9% | RXF 393 renal 81.9% | SF-268 CNS 36.3% | SF-295 CNS 85.2% | UACC-257 melanoma 107% | HCT-15 colon 26.9%
active: SF-539 CNS 9.85% | M14 melanoma 7.95%

O=C1OCC2=C1C(c1cccc(Cl)c1)c1cc3c(cc1N2CCO)CCC3 (stereo unspecified)
active: NCI-H23 lung 8.79% | NCI-H226 lung -18.1% | NCI-H460 lung -12.7% | NCI-H522 lung -29.2% | COLO 205 colon -47.1% | DU-145 prostate -46.2% | MDA-MB-231 breast -19.3% | SF-295 CNS -18.8% | SF-539 CNS -5.32% | M14 melanoma 8.51% | HCT-15 colon 9.71%
inactive: NCI-H322M lung 33% | HOP-62 NSCLC 21% | A549/ATCC NSCLC 11.7% | 786-0 renal 18% | K-562 leukemia 16.7% | RXF 393 renal 34.3% | SF-268 CNS 13.9% | UACC-257 melanoma 46%

COc1cc(-c2cc(C(=O)N3CCN(C(=O)c4ccccc4NCc4ccco4)CC3)nc3cc(-c4ccccc4)nn23)cc(OC)c1OC
inactive: NCI-H23 lung 56.7% | NCI-H226 lung 57% | NCI-H322M lung 13.5% | HOP-62 NSCLC 45.2% | A549/ATCC NSCLC 24.6% | 786-0 renal 31.6% | K-562 leukemia 12.3% | MDA-MB-231 breast 42.9% | SF-268 CNS 38.6% | SF-295 CNS 49.7% | SF-539 CNS 17.8% | UACC-257 melanoma 33.6% | M14 melanoma 23.8% | HCT-15 colon 29.1%
active: NCI-H460 lung 7.61% | NCI-H522 lung -6.6% | COLO 205 colon -16.7% | DU-145 prostate 2.04% | RXF 393 renal 6.82%

CC(C)(C)NC/C(=C\c1ccccc1)C(=O)c1ccccc1
inactive: NCI-H23 lung 12.4% | NCI-H226 lung 49.1% | NCI-H322M lung 63.3% | HOP-62 NSCLC 26.5% | A549/ATCC NSCLC 30.1% | DU-145 prostate 21.8% | SF-295 CNS 85.9%
active: NCI-H460 lung 8.72% | NCI-H522 lung -92.5% | 786-0 renal -41.6% | COLO 205 colon -74.1% | K-562 leukemia 6.24% | MDA-MB-231 breast -23% | RXF 393 renal -66.4% | SF-268 CNS 7.36% | SF-539 CNS -46.2% | UACC-257 melanoma -8.37% | M14 melanoma -30.6% | HCT-15 colon -52.1%

Cc1ccc(-c2nc(/C=C3/C(=O)N(C)c4ccc(F)cc43)c3ccccn23)cc1
inactive: NCI-H23 lung 86.5% | NCI-H226 lung 106% | NCI-H322M lung 103% | HOP-62 NSCLC 77.9% | NCI-H460 lung 96.7% | NCI-H522 lung 60.5% | A549/ATCC NSCLC 94.1% | 786-0 renal 107% | COLO 205 colon 120% | DU-145 prostate 99.3% | K-562 leukemia 107% | MDA-MB-231 breast 76.5% | RXF 393 renal 97.9% | SF-268 CNS 92.1% | SF-295 CNS 71.3% | SF-539 CNS 94.6% | UACC-257 melanoma 106% | M14 melanoma 99.5% | HCT-15 colon 93%

COc1ccc2c(c1)N(CCO)C1=C(C(=O)OC1)C2c1ccccc1 (stereo unspecified)
active: NCI-H460 lung 9.29% | NCI-H522 lung -24.9% | COLO 205 colon 8.42% | RXF 393 renal 2.16% | SF-295 CNS -11.6% | SF-539 CNS 2.74% | M14 melanoma 7.89%
inactive: NCI-H23 lung 35.1% | NCI-H226 lung 36.3% | NCI-H322M lung 41.7% | HOP-62 NSCLC 24% | A549/ATCC NSCLC 46.6% | 786-0 renal 37.9% | DU-145 prostate 16.4% | K-562 leukemia 16.3% | MDA-MB-231 breast 63.4% | SF-268 CNS 51.2% | UACC-257 melanoma 55% | HCT-15 colon 22.4%

FC(F)(F)c1ccc2nc(-c3nc(-c4ccccc4)n4ccccc34)[nH]c2c1
inactive: NCI-H23 lung 78.9% | NCI-H226 lung 99.4% | NCI-H322M lung 55% | HOP-62 NSCLC 110% | NCI-H460 lung 59.4% | NCI-H522 lung 68.3% | A549/ATCC NSCLC 49.5% | 786-0 renal 40.2% | COLO 205 colon 58.9% | DU-145 prostate 68.7% | K-562 leukemia 82.7% | MDA-MB-231 breast 22.1% | RXF 393 renal 94.4% | SF-268 CNS 49.1% | SF-295 CNS 104% | SF-539 CNS 35.1% | UACC-257 melanoma 81.7% | M14 melanoma 96% | HCT-15 colon 60.4%
